An excerpt weighted towards active compounds, which were near 32% of everything screened.
PostGolgi ctrl: yeast control strain growth, post-Golgi counter-screen; 98,000 compounds, 5% hits; efflux-deficient yeast background strain, growth absorbance A615, 16 h; AID 738; inhibition, % at 10 µM
CYP2C9 act: increases human cytochrome P450 2C9 activity; recombinant CYP2C9, luciferin-H conversion, luminescence; hits give high values; factor 1 = untreated enzyme, 0 = blocked; activation factor at 5 µM; 96,000 compounds, 1.4% hits; AID 1024;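 active = activation factor of 2 or more for CYP2C9 at a 5 µM dose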;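 also: 0 = sulfaphenazole-blocked wells and 1 = vehicle-only wells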
Target sequence (P11712 whole entry, looked up): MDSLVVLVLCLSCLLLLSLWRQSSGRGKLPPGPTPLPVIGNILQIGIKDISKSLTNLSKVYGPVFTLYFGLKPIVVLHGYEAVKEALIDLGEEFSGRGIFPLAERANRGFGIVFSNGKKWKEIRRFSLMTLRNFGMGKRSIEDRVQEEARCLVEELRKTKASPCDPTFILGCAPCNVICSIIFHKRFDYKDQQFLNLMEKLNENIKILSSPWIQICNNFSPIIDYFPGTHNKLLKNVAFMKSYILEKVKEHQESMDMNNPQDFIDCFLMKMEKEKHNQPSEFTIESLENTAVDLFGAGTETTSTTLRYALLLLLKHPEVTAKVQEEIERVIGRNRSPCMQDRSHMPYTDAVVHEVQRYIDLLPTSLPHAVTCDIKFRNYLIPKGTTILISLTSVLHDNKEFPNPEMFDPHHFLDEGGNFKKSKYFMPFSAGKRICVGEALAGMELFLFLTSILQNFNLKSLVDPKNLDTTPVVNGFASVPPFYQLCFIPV
CYP2C9 inhib: blocks human cytochrome P450 2C9. inhibition, % at 5 µM. P11712. 96,000 compounds, 20% hits. CYP2C9 Supersomes, luciferin-H conversion, luminescence;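 active = blocking of liver enzyme CYP2C9 beyond about 50% at 5 µM, limit read from the data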
PostGolgi yeast: growth inhibition of a yeast mutant, post-Golgi transport screen; post-Golgi transport phenotypic cell assay; 98,000 compounds, 0.9% hits; inhibition, % at 10 µM;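 also: yeast cells grown in 1536-well plates; yeast grown about 18 h at 30C before absorbance read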
CYP2C19 inhib: human CYP2C19 inhibition | P33261 | CYP2C19 Supersomes, luciferin-H EGE luminescence, 30 min | inhibition, % at 5 µM | 96,000 compounds, 21% hits | AID 778;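 active = CYP2C19 inhibition above a set limit at 5 µM in the primary screen, cut at about 50% in these data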;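 also: plate controls were negative control wells for no effect and 2.5 mM tranylcypromine positive control for full effect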
CYP2C19 activ: activators of human cytochrome P450 2C19; P33261; recombinant CYP2C19, luciferin-H EGE luminescence; hits give high values; 0 = fully inhibited enzyme, 1 = untreated enzyme; activation factor at 5 µM; 96,000 tested, under 10 active; AID 1025;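 active = activation factor of at least 2 at 5 µM in the primary screen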;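 also: 0 = wells with 2.5 mM tranylcypromine and 1 = vehicle-only wells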
Active calls of the source: *; / = no result given. Rule as the data show it, unless noted: active = inhibition above about 30%; inactive = the rest.

SMILES	PostGolgi ctrl	CYP2C9 act	CYP2C9 inhib	PostGolgi yeast	CYP2C19 inhib	CYP2C19 activ
O/N=C1/C2C3CC4C5C3C1C5C1(OCCO1)C42 (stereo unspecified)	-6	1.2	-18	-3	-17	1.2
C=CCn1c(NCc2ccc(N(C)C)cc2)nc2ccccc21	6	0.9	15	12	96*	0
O=C(NCCN1CCOCC1)Nc1ccccc1	23	0.9	14	-1	2	1
Cc1cc(C)cc(NC(=O)CCN2CC(C)OC(C)C2)c1 (stereo unspecified)	15	1	-4	4	33	0.7
Cn1c(SCC(=O)Nc2cccc3ccccc23)nc(O)cc1=O	-6	0.9	6	-3	-5	1.1
O=C(NCCCN1CCCC1=O)c1cccs1	9	1	-2	2	12	0.9
CCCCn1c(=O)c(C(=O)c2ccccc2)nc2ccccc21	5	1.1	-15	-1	46	0.5
COCCn1c(SCC(=O)NC(=O)NCc2ccccc2)nc2ccccc21	8	1.2	-17	-2	50	0.5
CCC/C(O)=C1\C(=O)CCCC1=NCCCCCC(=O)O	-4	1	0	8	-2	1
Cc1ccc(C(=O)CC2(O)C(=O)N(Cc3ccc4c(c3)OCO4)c3ccccc32)cc1 (stereo unspecified)	1	1.1	-11	-3	54*	0.5
COCCNC(=O)C(OC(=O)c1cc2oc(C)cc2n1C)C(C)C (stereo unspecified)	-1	0.8	18	-5	18	0.8
O=C1OC2CC3CC1CC(O)(C3)C2 (stereo unspecified)	-1	1.1	-8	-3	-16	1.2
CCCOc1ccc(CSc2nnc(CCC)n2N)cc1	9	0.5	55*	2	66*	0.3
COc1ccc(Cc2nnc(SCC(=O)N3CCN(c4ccccc4)CC3)o2)cc1	36*	1	5	4	-3	1
Cn1c(-c2ccc3ccccc3n2)nc2cnccc21	-3	0.5	54*	0	88*	0.1
O=S(=O)(/N=S1/CC=CCN1S(=O)(=O)c1ccccc1)c1ccccc1 (stereo unspecified)	2	0.4	55*	-13	2	1
Cc1nn(Cc2ccccc2)c2c1C(c1cccnc1)C(C#N)=C(N)O2 (stereo unspecified)	0	0.7	26	2	26	0.7
O=C(NCCCN1CCOCC1)c1c(F)cccc1F	13	1	-3	7	-4	1
CCOC(=O)C1CCN(c2cc(=O)n(Cc3ccc(F)cc3)c(=O)[nH]2)CC1	7	0.7	26	-9	-5	1.1
Cc1ccc2c(c1)cc(CN(Cc1cccnc1)C(=O)NCc1ccccc1)c1nnnn12	4	0.3	65*	-6	90*	0.1
CCN(CC)S(=O)(=O)c1cc([N+](=O)[O-])ccc1NNC(=O)Nc1ccc(F)cc1	1	0.9	13	21	6	0.9
Cc1cc(NC(=O)COC(=O)c2cccc(S(=O)(=O)N3CCOCC3)c2)no1	-5	1	1	5	24	0.8
Cn1c(=O)oc2cc(S(=O)(=O)NC3CCN(Cc4ccccc4)CC3)ccc21	2	/	/	4	/	/
CCn1nc(C(=O)Nc2ccc(C)c(C)c2)c(Cl)c1Cl	3	0.9	12	3	7	0.9
CCC(=O)NCCc1nc2cc(NC(=O)c3ccc(OC)cc3)ccc2n1C	2	0.7	33	-8	18	0.8
SMILES	PostGolgi ctrl	CYP2C9 act	CYP2C9 inhib	PostGolgi yeast	CYP2C19 inhib	CYP2C19 activ
CCC(=NCc1ccccc1)C1=C(O)C(C(=O)OC)C(C)(C)CC1=O (stereo unspecified)	11	0.1	86*	15	97*	0
O=C(Nc1ccc(Cl)cc1)NC1CCCCC1Cc1ccco1 (stereo unspecified)	26	0.4	59*	24	10	0.9
N#Cc1c(N)n(CCc2ccc(F)cc2)c2nc3ccccc3nc12	5	0.2	80*	-2	99*	0
Cc1ccc(-c2nc(N/N=C/c3cccnc3)c3ccccc3n2)cc1	3	0.2	82*	-5	96*	0
Cc1nc2cc(N3CCCCC3)c(NC(=O)c3ccncc3)cc2c(=O)n1Cc1ccc(Cl)cc1	-23	0.3	74*	11	48	0.5
CCOC(=O)c1ccc(N2C(=O)c3n[nH]c(C)c3C2c2ccco2)cc1 (stereo unspecified)	19	0.2	77*	-5	81*	0.2
CCCCn1c(SCC(=O)Nc2ccc(OC)cc2)nc2ccc(N3CCOCC3)cc2c1=O	14	0	100*	4	84*	0.2
COc1ccc(-c2cc(OC(=O)c3ccc(F)cc3)c3c(C)oc(C)c3c(=O)c2)cc1	2	0.4	56*	-1	0	1
COc1ccccc1NC(=O)COc1ccc(C(=O)OCC(=O)N2CCCC2=O)cc1OC	12	0.8	21	-6	-2	1
CS(=O)(=O)N1CCN(C2CCN(Cc3ccccc3)CC2)CC1	-2	1.2	-15	-3	-9	1.1
COc1ccc(CCN2C(=O)C3C4CC(C5C(C(=O)O)=NOC45)C3C2=O)cc1OC (stereo unspecified)	4	1.1	-9	5	8	0.9
COc1cccc(CNC(=O)CSCc2cnn(-c3ccccc3)c2-n2cccc2)c1	23	0.1	94*	-3	92*	0.1
O=C1NC(c2ccccc2)C(C(=O)c2cccs2)=C1O (stereo unspecified)	13	1	0	24	-2	1
O=C(Cn1nnc(-c2ccccc2F)n1)Nc1cccc2ncccc12	16	0.7	29	5	63*	0.4
O=C(NC(NCC1CCCO1)C(Cl)(Cl)Cl)c1cccc2ccccc12 (stereo unspecified)	1	0.7	30	27	8	0.9
COc1ccc(OC)c(S(=O)(=O)N2CCc3ccccc32)c1	6	1.2	-21	-6	77*	0.2
O=C(CN1C(=O)C2CC=CCC2C1=O)Nc1nc2ccccc2[nH]1 (stereo unspecified)	7	1	2	1	-5	1
C=CCN(CC=C)c1cnn(-c2nc3ccccc3[nH]2)c(=O)c1Cl	7	0.5	54*	-2	56*	0.4
CCC(CC)C(=O)Nc1cccc(C(=O)NCCc2ccc(S(N)(=O)=O)cc2)c1	18	0.1	90*	5	78*	0.2
COc1ccccc1C(=O)O/N=C1/CCCc2c1ccc(OC)c2[N+](=O)[O-]	2	0.5	51*	0	85*	0.1
NC(=O)Nc1ccc(F)cc1	0	1	-3	0	-3	1
CCOC(=O)c1nnc(-c2ccc(C)cc2)nc1Sc1ccc(Cl)cc1	3	0.8	21	21	-5	1.1
